Legend:
Assay in all cases: DAPPL (digital affinity profiling via proximity ligation, sequencing); 10 mM Tris-HCl pH 7.5, 50 mM NaCl, 1 mM DTT, 4% glycerol, room temperature, 30 min; GST-TFs on glutathione beads, 16-mer random dsDNA library, 0.1% formaldehyde crosslink after washing; high values mean tight binding
Conditions in all cases: protein: recombinant; tags: N-terminal GST; dsDNA, one strand shown
FLI1 = target: T1, FLI1 (Homo sapiens, UniProt Q01543 1-452)
T1 sequence: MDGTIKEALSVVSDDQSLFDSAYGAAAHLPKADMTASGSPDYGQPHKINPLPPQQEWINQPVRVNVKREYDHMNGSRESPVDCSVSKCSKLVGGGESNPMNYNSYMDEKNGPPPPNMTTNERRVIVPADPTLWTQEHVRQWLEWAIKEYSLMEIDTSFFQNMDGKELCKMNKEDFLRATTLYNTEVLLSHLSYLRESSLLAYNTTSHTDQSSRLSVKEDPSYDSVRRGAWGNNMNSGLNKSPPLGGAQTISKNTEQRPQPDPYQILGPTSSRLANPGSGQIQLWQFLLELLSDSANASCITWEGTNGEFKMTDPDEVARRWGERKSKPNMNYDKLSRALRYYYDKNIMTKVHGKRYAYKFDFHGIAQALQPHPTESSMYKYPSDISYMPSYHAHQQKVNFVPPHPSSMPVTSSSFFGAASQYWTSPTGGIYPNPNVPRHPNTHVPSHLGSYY
Procedure, shortened: (§1)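 Pools were built from human transcription factors expressed in yeast as GST fusions, captured on glutathione beads and DNA-barcoded, along with a tag-only sample. Incubation with 200 nmole of a 16-mer random double-stranded DNA library lasted 30 min at room temperature in Tris/NaCl/DTT/glycerol buffer, and was followed by washing, 0.1% formaldehyde crosslinking, proximity ligation, PCR amplification and Illumina NextSeq500 sequencing. Binding signal is the quotient of each hexamer's read frequency for a factor and its frequency for the tag-only sample.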

ELK1 = target: T2, ELK1 (Homo sapiens, UniProt P19419 1-428)
T2 sequence: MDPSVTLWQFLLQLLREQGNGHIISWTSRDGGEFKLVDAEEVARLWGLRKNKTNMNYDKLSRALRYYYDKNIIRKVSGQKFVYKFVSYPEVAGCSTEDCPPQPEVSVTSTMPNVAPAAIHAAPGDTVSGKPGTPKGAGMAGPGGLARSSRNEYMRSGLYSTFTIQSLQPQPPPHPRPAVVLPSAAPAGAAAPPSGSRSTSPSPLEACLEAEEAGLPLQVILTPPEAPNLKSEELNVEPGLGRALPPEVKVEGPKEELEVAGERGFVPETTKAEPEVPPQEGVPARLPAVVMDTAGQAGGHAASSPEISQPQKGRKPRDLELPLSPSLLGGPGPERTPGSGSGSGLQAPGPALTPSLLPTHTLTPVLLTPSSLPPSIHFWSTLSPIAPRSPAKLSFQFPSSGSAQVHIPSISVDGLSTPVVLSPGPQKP
Procedure, shortened: as §1

GABPA = target: T3, GABPA (Homo sapiens, UniProt Q06546 1-454)
T3 sequence: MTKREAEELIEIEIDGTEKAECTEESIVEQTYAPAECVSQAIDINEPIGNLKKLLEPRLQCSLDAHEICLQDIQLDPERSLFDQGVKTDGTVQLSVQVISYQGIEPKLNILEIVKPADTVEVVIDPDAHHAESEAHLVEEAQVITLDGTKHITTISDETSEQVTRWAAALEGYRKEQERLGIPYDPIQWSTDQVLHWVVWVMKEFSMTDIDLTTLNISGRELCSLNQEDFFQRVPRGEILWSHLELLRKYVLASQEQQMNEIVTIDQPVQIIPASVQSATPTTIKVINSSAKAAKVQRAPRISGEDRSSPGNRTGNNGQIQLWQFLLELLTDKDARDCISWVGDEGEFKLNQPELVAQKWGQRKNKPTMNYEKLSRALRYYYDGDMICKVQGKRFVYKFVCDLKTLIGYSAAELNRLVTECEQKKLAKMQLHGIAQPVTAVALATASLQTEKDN
Procedure, shortened: as §1

ELF1 = ELF1 (Homo sapiens, UniProt P32519 1-619)
Procedure, shortened: as §1

EHF = target: T4, EHF (Homo sapiens, UniProt Q9NZC4 1-300)
T4 sequence: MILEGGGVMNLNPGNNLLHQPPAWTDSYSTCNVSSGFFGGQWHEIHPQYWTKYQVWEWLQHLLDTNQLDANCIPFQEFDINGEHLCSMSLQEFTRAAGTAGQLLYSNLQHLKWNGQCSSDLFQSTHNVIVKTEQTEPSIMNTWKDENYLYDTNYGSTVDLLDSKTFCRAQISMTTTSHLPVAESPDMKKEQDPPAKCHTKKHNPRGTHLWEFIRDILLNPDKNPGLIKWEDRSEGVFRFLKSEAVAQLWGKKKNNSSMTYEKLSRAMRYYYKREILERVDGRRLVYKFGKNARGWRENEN
Procedure, shortened: as §1

SPI1 = SPI1 (Homo sapiens, UniProt P17947 1-270)
Procedure, shortened: as §1

SPIB = SPIB (Homo sapiens, UniProt Q01892 1-262)
Procedure, shortened: as §1

ELK3 = target: T5, ELK3 (Homo sapiens, UniProt P41970 1-407)
T5 sequence: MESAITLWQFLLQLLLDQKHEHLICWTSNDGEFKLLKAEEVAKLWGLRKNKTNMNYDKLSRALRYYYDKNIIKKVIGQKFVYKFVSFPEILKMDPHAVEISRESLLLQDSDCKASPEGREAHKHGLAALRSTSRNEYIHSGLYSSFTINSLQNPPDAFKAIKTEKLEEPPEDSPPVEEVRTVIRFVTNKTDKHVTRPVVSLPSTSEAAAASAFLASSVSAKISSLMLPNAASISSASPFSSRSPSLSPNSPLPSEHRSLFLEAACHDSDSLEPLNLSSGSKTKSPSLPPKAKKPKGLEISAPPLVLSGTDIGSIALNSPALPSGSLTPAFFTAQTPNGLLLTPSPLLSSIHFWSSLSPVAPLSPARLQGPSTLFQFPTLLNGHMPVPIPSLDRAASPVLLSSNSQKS
Procedure, shortened: as §1

ERG = target: T6, ERG (Homo sapiens, UniProt P11308 1-479)
T6 sequence: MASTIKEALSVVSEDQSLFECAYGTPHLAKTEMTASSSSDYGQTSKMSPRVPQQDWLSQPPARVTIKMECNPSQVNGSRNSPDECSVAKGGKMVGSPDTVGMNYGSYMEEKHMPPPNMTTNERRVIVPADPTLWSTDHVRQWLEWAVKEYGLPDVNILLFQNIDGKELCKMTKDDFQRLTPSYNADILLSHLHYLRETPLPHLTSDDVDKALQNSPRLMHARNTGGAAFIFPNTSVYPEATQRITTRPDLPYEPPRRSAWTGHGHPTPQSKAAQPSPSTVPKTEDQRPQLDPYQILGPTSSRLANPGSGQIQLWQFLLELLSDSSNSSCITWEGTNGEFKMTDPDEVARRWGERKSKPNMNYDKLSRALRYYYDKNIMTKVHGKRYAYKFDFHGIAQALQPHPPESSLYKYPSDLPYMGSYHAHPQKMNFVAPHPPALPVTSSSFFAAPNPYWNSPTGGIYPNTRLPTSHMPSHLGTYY
Procedure, shortened: as §1

Sequence of ELF1 (P32519 whole entry): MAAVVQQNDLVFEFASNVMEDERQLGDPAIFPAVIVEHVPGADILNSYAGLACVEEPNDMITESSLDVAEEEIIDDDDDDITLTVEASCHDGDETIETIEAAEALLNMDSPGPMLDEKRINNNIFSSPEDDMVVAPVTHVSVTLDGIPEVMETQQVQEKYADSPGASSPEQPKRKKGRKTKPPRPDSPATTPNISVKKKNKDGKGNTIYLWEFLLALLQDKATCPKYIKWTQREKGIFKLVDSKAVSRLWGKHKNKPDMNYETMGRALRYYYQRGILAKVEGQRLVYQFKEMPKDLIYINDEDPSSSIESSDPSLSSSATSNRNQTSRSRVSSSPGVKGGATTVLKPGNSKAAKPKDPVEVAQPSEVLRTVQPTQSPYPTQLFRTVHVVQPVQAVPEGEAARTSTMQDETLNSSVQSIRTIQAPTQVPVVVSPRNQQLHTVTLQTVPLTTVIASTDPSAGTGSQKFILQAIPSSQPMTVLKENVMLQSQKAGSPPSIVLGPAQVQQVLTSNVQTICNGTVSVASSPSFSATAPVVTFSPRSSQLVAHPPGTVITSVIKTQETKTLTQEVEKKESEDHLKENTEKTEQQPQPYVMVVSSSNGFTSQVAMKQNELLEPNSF
Sequence of SPIB (Q01892 whole entry): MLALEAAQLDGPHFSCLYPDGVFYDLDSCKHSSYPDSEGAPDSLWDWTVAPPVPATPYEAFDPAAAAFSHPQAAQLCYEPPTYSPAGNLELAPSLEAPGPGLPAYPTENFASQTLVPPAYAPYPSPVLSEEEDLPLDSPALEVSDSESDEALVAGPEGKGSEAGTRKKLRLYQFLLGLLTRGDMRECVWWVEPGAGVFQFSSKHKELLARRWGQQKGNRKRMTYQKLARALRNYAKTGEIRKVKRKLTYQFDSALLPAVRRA

Sequence | binding signal (FLI1) | binding signal (ELK1) | binding signal (GABPA) | binding signal (ELF1) | binding signal (EHF) | binding signal (SPI1) | binding signal (SPIB) | binding signal (ELK3) | binding signal (ERG)
TCAGCA | 1.08 fold enrichment (6-mer frequency, TF over GST control) | 1.02 fold enrichment (6-mer frequency, TF over GST control) | 1.06 fold enrichment (6-mer frequency, TF over GST control) | 1.04 fold enrichment (6-mer frequency, TF over GST control) | 1.09 fold enrichment (6-mer frequency, TF over GST control) | 1.02 fold enrichment (6-mer frequency, TF over GST control) | 1.01 fold enrichment (6-mer frequency, TF over GST control) | 1.07 fold enrichment (6-mer frequency, TF over GST control) | 
AAAGGT | 1.1 fold enrichment (6-mer frequency, TF over GST control) | 1.06 fold enrichment (6-mer frequency, TF over GST control) | 1.1 fold enrichment (6-mer frequency, TF over GST control) | 1.07 fold enrichment (6-mer frequency, TF over GST control) | 1.06 fold enrichment (6-mer frequency, TF over GST control) | 1.01 fold enrichment (6-mer frequency, TF over GST control) | 1.02 fold enrichment (6-mer frequency, TF over GST control) | 1.05 fold enrichment (6-mer frequency, TF over GST control) | 
TGAGCT | 1.15 fold enrichment (6-mer frequency, TF over GST control) | 1.08 fold enrichment (6-mer frequency, TF over GST control) | 1.05 fold enrichment (6-mer frequency, TF over GST control) | 1.02 fold enrichment (6-mer frequency, TF over GST control) | 1.16 fold enrichment (6-mer frequency, TF over GST control) |  |  | 1.05 fold enrichment (6-mer frequency, TF over GST control) | 
TAGCGA | 1.1 fold enrichment (6-mer frequency, TF over GST control) | 1.01 fold enrichment (6-mer frequency, TF over GST control) | 1.18 fold enrichment (6-mer frequency, TF over GST control) | 1.03 fold enrichment (6-mer frequency, TF over GST control) | 1.03 fold enrichment (6-mer frequency, TF over GST control) |  |  | 1.08 fold enrichment (6-mer frequency, TF over GST control) | 
CAGAAT | 1 fold enrichment (6-mer frequency, TF over GST control) | 1.01 fold enrichment (6-mer frequency, TF over GST control) | 1.02 fold enrichment (6-mer frequency, TF over GST control) | 1.03 fold enrichment (6-mer frequency, TF over GST control) | 1.05 fold enrichment (6-mer frequency, TF over GST control) |  | 1.05 fold enrichment (6-mer frequency, TF over GST control) | 1.01 fold enrichment (6-mer frequency, TF over GST control) | 
TAGTGC | 1.05 fold enrichment (6-mer frequency, TF over GST control) | 1.02 fold enrichment (6-mer frequency, TF over GST control) | 1.12 fold enrichment (6-mer frequency, TF over GST control) | 1.1 fold enrichment (6-mer frequency, TF over GST control) |  | 1.05 fold enrichment (6-mer frequency, TF over GST control) | 1.03 fold enrichment (6-mer frequency, TF over GST control) | 1.07 fold enrichment (6-mer frequency, TF over GST control) | 
AAGCCC | 1.04 fold enrichment (6-mer frequency, TF over GST control) | 1.07 fold enrichment (6-mer frequency, TF over GST control) | 1.11 fold enrichment (6-mer frequency, TF over GST control) | 1.08 fold enrichment (6-mer frequency, TF over GST control) |  | 1.04 fold enrichment (6-mer frequency, TF over GST control) | 1.07 fold enrichment (6-mer frequency, TF over GST control) |  | 
TAAGCG | 1.05 fold enrichment (6-mer frequency, TF over GST control) |  | 1.01 fold enrichment (6-mer frequency, TF over GST control) | 1.02 fold enrichment (6-mer frequency, TF over GST control) | 1.02 fold enrichment (6-mer frequency, TF over GST control) | 1.03 fold enrichment (6-mer frequency, TF over GST control) |  | 1.01 fold enrichment (6-mer frequency, TF over GST control) | 1.02 fold enrichment (6-mer frequency, TF over GST control)
TGAAAA | 1.06 fold enrichment (6-mer frequency, TF over GST control) | 1.03 fold enrichment (6-mer frequency, TF over GST control) |  | 1.04 fold enrichment (6-mer frequency, TF over GST control) | 1.08 fold enrichment (6-mer frequency, TF over GST control) | 1.23 fold enrichment (6-mer frequency, TF over GST control) |  |  | 
